Pf Dd2 growth – Plasmodium falciparum Dd2 growth inhibition; P. falciparum Dd2 growth, SYBR Green, 72 h; Potency, µM (series often up to 28.9 µM), inactives show at the highest dose activity, negative = inhibition, hits mostly inhibitors; 4.3% of 120,000 active; active means well fitted inhibition curve with a large enough effect;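 further: plate controls were DMSO vehicle for no effect and reference drug for full effect; nearly all actives have a fitted effect of over 65% in size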
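Infected erythrocytes (Dd2, 0.3% parasitemia, 2.5% hematocrit final) are added to compound in RPMI-1640/Albumax II medium, grown 72 h at 37C in low oxygen, then lysed with saponin/Triton-X containing SYBR Green and read by fluorescence.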
An asterisk follows results filed as active; i = inactive; ! = repeats disagree; [ ] = remark or other dose. Only a selection was taken, and hits are over-represented in it overall. Potency means the concentration at half of the fitted maximal effect.

SMILES	Pf Dd2 growth
Cc1ccsc1C(=O)N1CCCN(c2cc(-c3ccc(Cl)cc3)[nH]n2)CC1	-1.2%
Oc1ccccc1CNC1(Cc2cc(-c3ccccn3)on2)COC1	-20.4%[44.1 µM]
CCN(CC)Cc1cnc2c(C(=O)N3[C@H]4CCNC[C@@H]3CC4)cnn2c1	1.3%
CCCC1=Nc2cc(C(=O)NCCCN(CC)CC)ccc2Sc2ccccc21	-7.6%
CCc1nc(NC(=O)C2c3ccccc3C(=O)N(CCOC)C23CCCC3)sc1C (stereo not given)	2µM*
CNC(=O)[C@@H]1CN(C(=O)CCc2nc3ccccc3s2)C[C@H]1c1nc(C)no1	8.4%
COC[C@@H]1CN(c2ncccn2)C[C@H]1C(=O)NCCn1cccn1	14.5%
O=C(c1cccnc1)N1CCC(OC2CCN(Cc3ccccc3)CC2)CC1	-15.9%
O=C(O)c1cccnc1OC1CCNCC1	26.7%
COc1cc(F)ccc1-c1cc(C(=O)NCCc2cnc[nH]2)c2c(c1)N(C)CCO2	-13.5%[44.1 µM]
Cc1nnc(N2CCC(C(=O)N3CCCCC3)CC2)c2nn(-c3ccc(Cl)cc3)c(C)c12	10µM*
CCOC(=O)C1=C(C)N=C2SC=C(CC(=O)NC3CC3)N2C1c1cccc(OC)c1OC (stereo not given)	-1.9%
CN(C(=O)Cc1cccc(Cl)c1)C1CCCc2ccccc21 (stereo not given)	14.1µM*
Cc1nnc(N2CCN(C(=O)NCCC(C)C)CC2)c2nn(-c3ccc(Cl)cc3)c(C)c12	1.1%
COC(=O)[C@H](Cc1ccc(OC)cc1)NC(=O)[C@@H]1CNCCN1S(=O)(=O)c1ccccc1	i
Cn1nnnc1SCCNCc1ccccc1Cl	-22.6%
CC(C)(C)CC(=O)Nc1nc2c(s1)C[C@@H]1[C@](C)(CO)[C@H](O)CC[C@@]1(C)[C@@H]2CC(=O)O	-21.5%[44.1 µM]
CSc1ccc(/C=C/c2nc3ccccc3c(=O)n2-c2cccc(Cl)c2C)cc1	i
CCO[C@H]1CN(C(=O)Cc2c(C)[nH]c3c(F)cccc23)C[C@@H]1O	-5.1%
CC(=O)N1CCN(c2nc3c(s2)CC(C(=O)Nc2cccc(C(C)(C)C)c2)CC3)CC1 (stereo not given)	-13.4%
CCCCNC(=O)c1cc(NC(=O)CC)cc2nc(C)ccc12	-1.6%
COCCOC(=O)C1=C(C)N=C2SC=C(CC(=O)NCCc3ccccc3)N2C1c1ccccc1 (stereo not given)	-18.5%
O=C(O)CCCC(=O)N1Cc2ccccc2CC2(CCCCN2CC2CCCC2)C1 (stereo not given)	6.9%
CCOc1ccccc1CNC(=O)c1cn(-c2ccc(OC)cc2)c(=O)c2ccccc12	8.91µM*
COC[C@@H]1CN(S(C)(=O)=O)C[C@H]1c1ccncc1	i
SMILES	Pf Dd2 growth
O=C(NCc1ccc(F)cc1)C1CCc2nnc(C3CCN(C(=O)C4CC4)CC3)n21 (stereo not given)	30.7%
O=C1CC(c2ccccc2)N(C(=O)C2CCCCC2)CCCCCCN1 (stereo not given)	i
Cc1onc(-c2cnn(C)c2NCCc2ccccc2)c1C(=O)N1CCCC(C(N)=O)C1 (stereo not given)	-16.8%[44.1 µM]
CN(Cc1ccc(OC(F)(F)F)cc1)Cc1ccccc1C(F)(F)F	-18.1%
COCCN1CCCC1c1nc(C2CN(C(=O)c3ncccc3C)C2)no1 (stereo not given)	i
CCN1CCC(N(Cc2ccc3c(c2)OCO3)C(=O)Nc2ccccc2OC)CC1	-24.4%
N#Cc1ccc(C(=O)Nc2ccc3c(N4CCCCC4)ncnc3c2)cc1	8.91µM*
O=C(Cn1ccn2nc(-c3ccc(F)cc3)c(CO)c2c1=O)Nc1cccc(C(F)(F)F)c1	-1.5%
COc1cccc(-c2noc(COC(=O)C3=CN(C)S(=O)(=O)N=C3C)n2)c1	13.1%
Cc1ccc(-c2cccc(CN3CCCC(c4nc5ccc(F)cc5c(=O)[nH]4)C3)c2)c(C)c1 (stereo not given)	12.6µM*!
COc1ccc(C(CC(=O)N2CCC(OC)CC2)c2ccccc2)cc1 (stereo not given)	-7.7%
O=C(CCCCCn1c(=O)[nH]c2ccccc2c1=O)NCCc1ccccc1	-5.3%
COCCN1C(=O)c2ccccc2C(C(=O)NCc2ccc(OC)cc2)C12CCCC2 (stereo not given)	-12.7%
O=C1CCCN1CCCN1C(=O)[C@@H]2C[C@@H](O)CN2C2(CN(Cc3ccc(F)cc3)C2)C1=O	i
CC(C)CN1C(=O)c2ccccc2C(C(=O)Nc2ccccn2)C12CCCC2 (stereo not given)	14.1µM*
O=C1c2cnc(-c3ccoc3)nc2OCCN1Cc1ccc(F)cc1F	i
Cc1ccc(C(=O)CC2(O)C(=O)N(Cc3ccccc3)c3ccc(Br)cc32)cc1 (stereo not given)	10µM*
Cc1noc(C)c1CC(=O)N[C@@H]1CN(c2ccccn2)C[C@H]1CN(C)C	5.2%
CN1CCN(C(=O)[C@@H]2CCC[C@@H](NC(=O)NC3CCCC3)CN(C)C(=O)C2)CC1	27.0%[44.1 µM]
COc1ccc(-c2nnc3ccc(N4CCN(c5ccccn5)CC4)nn23)nc1	12.6µM*
CCOC(=O)Cc1ccc(NC(=O)NCc2cccn2Cc2ccccc2)cc1	-28.3%
c1csc(-c2[nH]ncc2CNC2CCC3(CCNCC3)CC2)c1	9.3%
COc1ccc(N2CCN(C(=O)c3cc4c(=O)n(Cc5ccccc5)ccc4nc3C)CC2)cc1	-16.3%
Cc1cccc(CNC(=O)c2ccc3c(c2)c(C)c(C)n3Cc2ccccc2)c1	-3.3%
Cc1cc(Cl)ccc1S(=O)(=O)N1CCN(C2CCN(CCC(C)C)C2=O)CC1 (stereo not given)	-28.3%
SMILES	Pf Dd2 growth
CNC(=O)c1cc(-c2ccccc2F)cc2c1OCCN2Cc1cccnc1	-22.4%[44.1 µM]
CN(CC1CCOC1)S(=O)(=O)c1ccccc1F (stereo not given)	49.5%[5.79 µM]
CC(C)NC(=O)c1coc(COc2ccc3c(c2)C(c2cccc(F)c2)N(C(=O)C2CC2)CC3)n1 (stereo not given)	-22.9%
COc1ccc(C(=O)NC(c2ccc(Cl)cc2)c2cc(Cl)c3cccnc3c2O)cc1 (stereo not given)	2.82µM*
CC(C)(C)CC(=O)N1CCCC(C(=O)Nc2cccc(-c3ccc(F)cc3)c2)C1 (stereo not given)	-18.4%
Cc1ccccc1CN1C(=O)c2ccccc2Sc2ccc(C(=O)N3CCCC3)cc21	-17.3%
COc1ccc(-c2noc(CC3CCN(C(=O)CCc4ccccc4)CC3)n2)cc1	11.2µM*
COc1ccc(-c2c3c(nc4sc(C(=O)Nc5ccc(F)cc5)c(N)c24)CC(C)(C)CC3=O)cc1	0.562µM*
O=C(c1ccccc1)N1CCC(N2CCCNC2=O)CC1	8.3%[44.1 µM]
Clc1cnccc1CN1CCNc2cnc(-c3ccccc3)cc2C1	i
Cc1cc(C(=O)N2CCCC(Cc3noc(-c4cnccn4)n3)C2)n[nH]1 (stereo not given)	i
CN1CCC(C(=O)N2Cc3ccccc3CC3(CCCN(CC4CCNC4)C3)C2)CC1 (stereo not given)	8.2%
CC(C)c1ccc(CC(=O)N2CCCc3ncc(C(=O)NCc4ccccc4)cc32)cc1	i
CC(C)OC(=O)c1cccnc1SCC(=O)Nc1ccc(C(F)(F)F)cc1Cl	3.16µM*
CC1=NOC2(CCN(Cc3ccc(F)cc3)CC2)C1	i
O=C(c1cccnc1)N1CCCC(c2nc(C3CCOCC3)no2)C1 (stereo not given)	-25.1%
CCOC(=O)c1cnc2ccc(C)cc2c1NCCc1ccc(OC)c(OC)c1	8.91µM*
O=C(Cc1cccc(F)c1)NCCC1CCN(C(=O)Nc2ccccc2F)CC1	-19.1%
COc1ccc(CCNC(=O)c2ccc3c(c2)N(Cc2ccccc2C)C(=O)c2ccccc2S3)cc1OC	i
CC(C)Oc1ccc(C(=O)N2CCN(CCc3ccccn3)CC2)cc1	9.3%
N[C@H]1CN(C(=O)c2ccccc2Oc2ccccc2)C[C@@H]1C1CC1	6.31µM*
